Compound activity as filed in PubChem BioAssay.
An excerpt weighted towards active compounds, which were near 2.1% of everything screened.
EWS-Fli inh – EWS/Fli-driven NR0B1 reporter inhibitors, primary screen, A673 cells, NR0B1 luciferase, luminescence, MLPCN library | 0.67% of 350,000 active | inhibition, % at 12.6 µM | viability-normalised;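 active means mean inhibition of at least 50% after viability correction, with every replicate also passing that limit; inconclusive means mean reaches 50% but only one of two replicates passes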;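 further: firefly luciferase signal divided by Alamar Blue viability fluorescence both relative to DMSO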
HIF-2a inh – HIF-2a reporter inhibitors, primary screen, luminescence, 786-0 RCC cells. 0.72% of 360,000 active. 786-0 RCC cells HIF-2a reporter, luciferase luminescence, overnight. AID 624352, 2012. inhibition, % at 18.8 µM;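 active means inhibition of the luminescence signal of 40% or more relative to plate controls, in a single-dose primary screen at 18.75 µM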
CF NFkB block – inhibitors of PAF-induced NF-kB signaling, primary screen, cell-based, GFP fluorescence, uHTS; KKLEB NF-kB-GFP reporter, GFP fluorescence overnight; inhibition, % at 5 µM; 0.86% of 360,000 active; AID 588850, 2011;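 active means at least 50% inhibition at 5 µM, scaled per plate between neutral and stimulator controls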;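 further: PAF is a Pseudomonas aeruginosa culture filtrate used as stimulus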
PAX8 inh HTS – inhibitors of PAX8-driven TPO luciferase reporter, primary screen, RMG-I cells, single concentration; SteadyGlo, 24 h; inhibition, % at 12.6 µM; 1.2% of 360,000 active;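 active means mean replicate inhibition at least 60% with every replicate also reaching 60%; inconclusive means only one of the two criteria is met; inactive means mean below 60% and not all replicates reaching 60%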;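 further: luciferase light reporting Pax8 driven TPO promoter activity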
KKLEB tox – cytotoxicity in KKLEB CF airway cells, primary screen, cytotoxicity control for CF NF-kB inhibitor project, cell-based, uHTS, fluorescence assay plates; 0.36% of 360,000 active; activity change (cytotoxicity), % at 5 µM; KKLEB CF airway cells viability, ATPlite luminescence, overnight; stronger effect = lower value; cells stimulated with P. aeruginosa culture filtrate; AID 602141, 2011;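 active means corrected activity change at or below -50% at 5 µM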
Mdm2 MdmX conf – retested Mdm2-MdmX interaction blockers, confirmation, cell-based, luminescence, single concentration, set 2. AID 504601, 2011. SaOS-2 split-luciferase Mdm2/MdmX complementation. inhibition, % at 8 µM. 99% of 740 active. shares compounds with HIF-2a inh;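 active means mean inhibition of the luminescence signal across two replicates at or above 26 percent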
Target sequence (O15151 whole entry, looked up): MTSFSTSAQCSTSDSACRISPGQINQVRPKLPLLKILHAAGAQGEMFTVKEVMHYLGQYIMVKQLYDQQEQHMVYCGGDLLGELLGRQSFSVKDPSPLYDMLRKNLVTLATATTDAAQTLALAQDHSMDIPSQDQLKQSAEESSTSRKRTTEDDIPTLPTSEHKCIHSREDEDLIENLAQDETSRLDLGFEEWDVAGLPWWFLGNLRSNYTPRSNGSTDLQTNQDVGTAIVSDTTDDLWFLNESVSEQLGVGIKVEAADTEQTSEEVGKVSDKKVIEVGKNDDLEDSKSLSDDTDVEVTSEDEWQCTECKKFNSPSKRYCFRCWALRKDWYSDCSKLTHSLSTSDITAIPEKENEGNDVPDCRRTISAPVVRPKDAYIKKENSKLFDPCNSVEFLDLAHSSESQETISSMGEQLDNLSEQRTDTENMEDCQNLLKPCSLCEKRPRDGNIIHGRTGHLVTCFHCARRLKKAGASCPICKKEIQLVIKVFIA
Target sequence (Q00987 whole entry, looked up): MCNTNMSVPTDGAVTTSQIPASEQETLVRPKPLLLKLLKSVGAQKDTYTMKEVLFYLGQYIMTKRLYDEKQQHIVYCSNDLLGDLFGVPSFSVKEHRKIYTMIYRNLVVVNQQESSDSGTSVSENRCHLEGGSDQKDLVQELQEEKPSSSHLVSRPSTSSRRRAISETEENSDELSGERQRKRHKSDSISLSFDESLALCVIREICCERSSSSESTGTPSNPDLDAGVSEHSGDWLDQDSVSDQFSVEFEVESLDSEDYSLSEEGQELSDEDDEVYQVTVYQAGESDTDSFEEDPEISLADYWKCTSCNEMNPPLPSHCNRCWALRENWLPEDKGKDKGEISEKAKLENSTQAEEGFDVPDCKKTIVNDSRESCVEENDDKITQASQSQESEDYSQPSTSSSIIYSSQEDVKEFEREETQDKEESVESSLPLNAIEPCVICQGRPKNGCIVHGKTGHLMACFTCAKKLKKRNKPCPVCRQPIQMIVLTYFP
HIF-2a conf – HIF-2a reporter inhibitor retest, confirmation, luminescence, 786-0 RCC cells; AID 651580, 2012; HIF-2a luciferase reporter luminescence, overnight; shares compounds with HIF-2a inh; inhibition, % at 18.8 µM; 56% of 1,800 active;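 active means mean inhibition across four replicates of at least 40 percent at the single tested concentration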
HIF-1a cs – HIF-1a luciferase reporter signal reduction – MiaPaCa-2 cells, single concentration, counter-screen for HIF-2a inhibitor project, confirmation; AID 651589, 2012; inhibition, % at 18.8 µM; shares compounds with HIF-2a inh; MiaPaCa-2 HIF-1a luciferase reporter, desferoxamine, overnight; 72% of 1,800 active;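 active means mean inhibition of the reporter signal across four replicates at the single tested dose of 50% or more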
Numbers stand for hits; n = inactive; u = inconclusive; x = no result given.

SMILES | EWS-Fli inh | HIF-2a inh | CF NFkB block | PAX8 inh HTS | KKLEB tox | HIF-2a conf | HIF-1a cs | others
CCCCCCCCCCCCCCCC[N+](C)(C)CCl | n | 54 | n | 106 | n | n | 75
Cc1cc(NC(=O)c2ccc(NC(=O)C3CC3)cc2)no1 | n | n | n | n | n | x | x
O=C(Cc1cccc(C(F)(F)F)c1)OCC(=O)N1CCN(S(=O)(=O)c2ccc(Cl)cc2)CC1 | n | n | n | n | n | x | x
COc1ccc(S(=O)(=O)N[C@H]2CC[C@H](CC(=O)N3CCN(c4ccccc4)CC3)O[C@@H]2CO)cc1 | n | x | x | n | x | x | x
CC(C)n1cnc2c(NCc3ccccc3)cc(N[C@H](C)CO)cc21 | x | n | n | x | n | x | x | Mdm2 MdmX conf=89
CC[C@]1(C(=O)OC)[C@H]2C(=O)N(Cc3ccccc3)C(=O)[C@H]2[C@H]2CN=C(SCc3ccc(C)cc3)N21 | n | n | n | n | n | x | x | Mdm2 MdmX conf=97
COc1ccc(C(=O)c2no[n+]([O-])c2C(=O)c2ccc(OC)cc2)cc1 | x | 65 | 90 | x | -80 | n | n
Cc1[nH]n(-c2ccccc2)c(=O)c1N=Nc1c(O)cc(S(=O)(=O)N(C)C)c2ccccc12 | n | n | n | n | n | x | x | Mdm2 MdmX conf=89
COc1ccc(CNC(=O)c2ccc(-c3ccccc3)cc2)cc1 | x | n | n | x | n | x | x
CC1C/C(=C/c2ccccn2)C(=O)/C(=C/c2ccccn2)C1 (stereo not given) | x | 94 | 86 | x | -62 | x | x | Mdm2 MdmX conf=103
COc1ccccc1-c1noc(CCCC(=O)NC2CCCC2)n1 | n | n | n | n | n | x | x
COc1ccc(Br)cc1[C@H]1[C@H]2C=CC[C@@H](C)[C@@H]2C(=O)N1Cc1ccccc1 | n | 44 | n | n | n | n | n
Cc1ccc(Nc2c(-c3ccccn3)nc3cc(C)ccn23)cc1 | n | n | n | n | n | x | x | Mdm2 MdmX conf=88
O=C(Nc1ccc(NC(=O)c2cccs2)cc1)c1ccc2c(c1)OCCO2 | n | 47 | n | n | n | 45 | n
Cc1ccc(NC(=O)O/N=C/c2c(C)nn(C(C)(C)C)c2C)cc1Cl | 76 | 91 | n | n | n | 97 | 104 | Mdm2 MdmX conf=101
Cc1ccc(C)c(C(=O)COc2ccc(C)nc2[N+](=O)[O-])c1 | x | n | n | x | n | x | x
CCOc1cc(/C=C\[N+](=O)[O-])ccc1OCC(=O)Nc1ccccc1C | x | 96 | n | x | n | n | 106 | Mdm2 MdmX conf=100
CC(C)(C)C1C/C(=C/c2ccccn2)C(=O)/C(=C/c2ccccn2)C1 (stereo not given) | x | 96 | 89 | x | -53 | x | x | Mdm2 MdmX conf=103
C[C@@H]1CCCCO[C@H](CN(C)C(=O)Nc2ccc(F)cc2)[C@H](C)CN([C@@H](C)CO)C(=O)c2cc(NC(=O)Nc3ccc(C(F)(F)F)cc3)ccc2O1 | n | x | x | n | x | x | x
CCOc1cc(/C=N/NC(N)=O)cc(Br)c1OCC(=O)Nc1ccccc1C | x | 40 | n | n | n | n | 66
N#Cc1c(NC(=O)CSc2ncn[nH]2)sc2c1CCCC2 | x | 90 | n | x | n | 94 | 71
CC(=O)Nc1cccc(C(=O)/C=C/c2ccc(F)cc2)c1 | n | n | n | n | n | x | x
O=C(Nc1ccc(NC(=O)c2cccs2)cc1)c1ccc2c(c1)OCO2 | n | n | n | n | n | x | x
COc1ccc(S(=O)(=O)N(C)C[C@H]2Oc3ccc(NC(=O)CCN4CCOCC4)cc3C(=O)N([C@@H](C)CO)C[C@H]2C)cc1 | n | x | x | n | x | x | x
Cc1cccc(C2(c3cccc(C)c3)CC2C(=O)Nc2ccc([N+](=O)[O-])cc2O)c1 (stereo not given) | x | n | 58 | 95 | -62 | x | x | Mdm2 MdmX conf=100
SMILES | EWS-Fli inh | HIF-2a inh | CF NFkB block | PAX8 inh HTS | KKLEB tox | HIF-2a conf | HIF-1a cs | others
C[C@@H]1CN([C@@H](C)CO)C(=O)c2cccc(NS(=O)(=O)c3ccc(F)cc3)c2O[C@H]1CN(C)Cc1ccc(C(=O)Nc2ccccc2N)cc1 | n | x | x | n | x | x | x
C=CCn1c(C)cc(C(=O)COc2ccc(C)nc2[N+](=O)[O-])c1C | x | 68 | n | n | n | 68 | 89
CNC[C@H]1Oc2c(NS(=O)(=O)c3ccc(C)cc3)cccc2C(=O)N([C@@H](C)CO)C[C@@H]1C | n | x | x | n | x | x | x
Cc1nn(C)cc1S(=O)(=O)Nc1ccc2c(c1)OCCO2 | n | 41 | n | n | n | 45 | 56
C[C@@H]1CCCCO[C@@H](CN(C)Cc2ccc(C(F)(F)F)cc2)[C@@H](C)CN([C@H](C)CO)C(=O)c2cc(NS(=O)(=O)c3ccccc3)ccc2O1 | n | x | x | n | x | x | x
Cc1cc(C(=O)COC(=O)c2ccccc2O)c(C)n1CC1CCCO1 (stereo not given) | 84 | 90 | n | 81 | n | 95 | 98
C[C@@H]1CCCCO[C@@H](CN(C)C(=O)Nc2ccccc2)[C@H](C)CN([C@@H](C)CO)C(=O)c2cc(NC(=O)c3ccccc3)ccc2O1 | n | x | x | n | x | x | x
C[C@H]1CN([C@@H](C)CO)S(=O)(=O)c2ccc(C#CCN(C)C)cc2O[C@@H]1CN(C)S(C)(=O)=O | n | x | x | x | x | x | x
COc1ccc(C(=O)/C=C2/C(=O)Nc3ccccc32)cc1 | n | n | n | n | n | x | x
Cc1cc(C(=O)COC(=O)c2ccccc2O)c(C)n1Cc1cccs1 | x | 90 | n | x | n | 96 | 97
O=C(c1ccccc1F)N1CC2(C1)[C@@H](c1ccccc1)[C@@H](CO)N2CC1CCCC1 | n | x | x | x | x | x | x
COc1ccc(C2c3ccc(O)cc3Oc3ncn(Cc4ccccc4)c(=N)c32)cc1OC (stereo not given) | n | 58 | n | n | n | n | 51
Cc1ccc(-n2ncc3c(N4CCCC(C)C4)ncnc32)c(C)c1 (stereo not given) | n | n | n | n | n | x | x
Cc1ccc(N2Cc3ccccc3C2=S)cc1 | n | 84 | n | n | n | n | n
Cn1cnc([N+](=O)[O-])c1S(=O)(=O)Oc1ccc(Cl)cc1 | 64 | 81 | 94 | 110 | -98 | n | n
CCOCCCNC(=O)/C(C#N)=C/c1ccc(Cl)c([N+](=O)[O-])c1 | 65 | 92 | n | n | n | n | 102
C[C@@H]1CN([C@H](C)CO)C(=O)Cc2cc(NS(=O)(=O)c3cccs3)ccc2O[C@@H]1CN(C)S(=O)(=O)c1cccs1 | n | x | x | n | x | x | x
CC(C)CC#Cc1cnc2c(c1)C(=O)N([C@@H](C)CO)C[C@H](C)[C@@H](CN(C)C(=O)Cc1cccnc1)O2 | n | x | x | x | x | x | x
Cn1cc(C(C[N+](=O)[O-])c2ccccc2)c2ccccc21 (stereo not given) | n | 96 | n | n | n | n | n
CC(C)(C)c1ccc(C(=O)O/N=C(\N)c2ccccc2)cc1 | 76 | 72 | n | n | n | 87 | 87
COc1ccc(NC(=O)N(C)C[C@H]2OCCCC[C@H](C)Oc3ccc(NC(=O)Nc4ccc(C(F)(F)F)cc4)cc3C(=O)N([C@H](C)CO)C[C@@H]2C)cc1 | n | x | x | n | x | x | x
